Measured values as given in PubChem BioAssay AID1903 (Southern Research Specialized Biocontainment Screening …, 2009).
Out of some 310,000 compounds screened, about 1,200 (0.39%) were called active. The rule behind the calls is not given here. The list is a sample of the results. Measured potencies and affinities stand elsewhere.

Each molecule was assayed against Large T antigen (Simian virus 40) (UniProt P03070) (assay: SV40 large T antigen inhibitors, biochemical (AID 1903)). Details: SV40 large T antigen ATPase/helicase inhibition assay; at 20 µM; hits give high values.
Sequence of Large T antigen (Simian virus 40) (P03070 whole entry, looked up): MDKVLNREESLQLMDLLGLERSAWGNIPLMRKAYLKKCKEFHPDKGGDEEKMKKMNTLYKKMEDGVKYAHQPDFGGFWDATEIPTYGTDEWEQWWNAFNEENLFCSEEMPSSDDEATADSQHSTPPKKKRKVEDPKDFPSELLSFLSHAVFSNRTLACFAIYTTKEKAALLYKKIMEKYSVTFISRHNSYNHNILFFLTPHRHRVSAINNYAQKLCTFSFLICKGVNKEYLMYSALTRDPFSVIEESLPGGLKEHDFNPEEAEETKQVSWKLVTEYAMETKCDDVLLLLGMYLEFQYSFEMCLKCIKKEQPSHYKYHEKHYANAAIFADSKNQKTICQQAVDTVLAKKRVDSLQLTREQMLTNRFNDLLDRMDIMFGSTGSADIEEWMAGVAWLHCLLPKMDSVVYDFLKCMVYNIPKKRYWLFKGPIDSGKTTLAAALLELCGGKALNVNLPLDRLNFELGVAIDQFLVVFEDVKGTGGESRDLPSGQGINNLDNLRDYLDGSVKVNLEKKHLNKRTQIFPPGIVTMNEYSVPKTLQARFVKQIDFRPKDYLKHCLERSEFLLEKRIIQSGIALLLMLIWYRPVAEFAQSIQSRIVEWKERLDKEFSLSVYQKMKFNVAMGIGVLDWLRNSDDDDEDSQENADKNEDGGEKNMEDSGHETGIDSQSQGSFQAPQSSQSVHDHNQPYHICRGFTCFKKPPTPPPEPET

inhibition, inactive:
O=C1N/C(=C/c2ccc(Br)s2)C(=O)N1c1ccccc1 8.81%, CC1=NN(c2ccc(C)cc2)C(=O)/C1=C\c1ccc(Br)s1 -1.11%, Cc1ccc(S(=O)(=O)N2CCCCC2)cc1C(=O)NC1CC(C)(C)NC(C)(C)C1 13.5%, CCOC(=O)C1=C(O)/C(=C/c2cc(OC)c(OC)c(OC)c2)N=C1C 3.44%, COC(=O)C1=C(O)/C(=C\c2ccc(OCC(=O)Nc3ccc(OC)cc3)cc2)N=C1C 7.17%, COC(=O)C1=C(O)/C(=C\c2sccc2C)N=C1C 10.2%, COC(=O)C1=C(O)/C(=C\c2ccc(OCC(=O)Nc3ccccc3OC)cc2)N=C1C -3.54%, COC(=O)C1=C(O)/C(=C\c2ccc(OCC(=O)Nc3ccccc3)cc2)N=C1C 4.47%, CCOC(=O)C1=C(O)/C(=C\c2ccc(OC)c(OC)c2)N=C1C 4.98%, C=CCc1cccc(CNc2nc3ccccc3n2CCN2CCOCC2)c1O -5.32%, O=C(/C=C/c1cccc(Br)c1)NC1CCN(Cc2ccccc2)CC1 7.35%, Oc1ccccc1N=Cc1sc2ccccc2c1Cl 19.7%, CSc1ccccc1NC(=O)CSc1nncs1 14.5%, CN(C(=O)C1CCCO1)c1nnc(-c2ccccn2)s1 (stereo not given) 8.98%, CCN(CC)c1ccc(NC(=O)CN2CCN(CC(=O)Nc3ccc(F)cc3)CC2)cc1 26.9%, CN1CC(=O)N(CC(=O)Nc2ccc(N(C)C)cc2)c2ccccc2C1=O 37.1%, CC(=O)c1ccc(NC(=O)Cn2nc(C)c([N+](=O)[O-])c2C)cc1 4.55%, Cc1ccc(NC(=O)CC2NCCNC2=O)cc1 (stereo not given) 5.94%, O=C(CN1CCCC1)Nc1ccc(F)cc1 -4.88%, CCc1ccc(NC(=O)CC2NCCNC2=O)cc1 (stereo not given) 8.15%, Cc1nn(CC(=O)Nc2ccc(S(=O)(=O)N(C)C)cc2)c(C)c1[N+](=O)[O-] 10.9%, CN(C)c1ccc(NC(=O)CN2C(=O)CC(c3ccccc3)=Nc3ccccc32)cc1 47%, CC12CCC(c3n[nH]c(=S)nc31)C2(C)C (stereo not given) 24.4%, Cc1ccc(SCC(=O)OCC(=O)NC2CCCCCC2)cc1 12.4%, O=C(CNC(=O)C12CC3CC(CC(C3)C1)C2)NC1=NCCS1 14.4%, Cn1ccc(C(=O)Oc2ccc(C(=O)Nc3ccc(F)cc3F)cc2)n1 1.18%, O=C(COC(=O)c1ccc(Cl)nc1)NCCNC(=O)COC(=O)c1ccc(Cl)nc1 14.5%, CC(=O)C1=C(O)C(=O)N(c2ccc(O)cc2)C1c1ccc(C)cc1 (stereo not given) 23.3%, Cn1cc(C(=O)Nc2ccc(F)c(Cl)c2)cn1 8.31%, COc1cccc(S(=O)(=O)Nc2ccc(C(=O)N3CCCCCC3)cc2)c1 -1.76%, COc1ccc(CN2CCN(C(=O)CC(C)C)CC2)c2ccccc12 0.53%, C/C(=C\C(=O)c1ncc(C(F)(F)F)cc1Cl)N(C)C 9.23%, Cn1cc(CN2CCC(n3nccc3NC(=O)Cc3ccccc3)CC2)cn1 2.67%, O=C(NC(NCC1CCCO1)C(Cl)(Cl)Cl)c1cccc2ccccc12 (stereo not given) 2.66%, NC(=O)c1cc(-c2ccccc2)sc1NC(=O)CN1CCCCC1 25.6%, CCc1cccc(N(C(=O)c2csnn2)C(C(=O)NC(C)(C)C)c2ccncc2)c1 (stereo not given) 14.2%, Cc1ccc(SCC(=O)Nc2ccc3c(c2)C(=O)N(C)C3=O)cc1 3.52%, CCN(CC)c1ccc(NC(=O)CN2CCN(c3ccc(F)cc3)CC2)cc1 22.8%, O=C(CN1CCN(c2ccc(Cl)cc2)CC1)Nc1ccc(F)cc1 5.08%, CCN1CCN(CC(=O)Nc2ccc(N(C)C)cc2)CC1 15.6%, CC(C)(C)NC(=O)CN1CCC(O)(c2ccccc2)CC1 -0.59%, CCN(CC)c1ccc(NC(=O)COC(=O)CCC(=O)c2ccc(F)cc2)cc1 26.6%, CCN(c1ccc(NC(=O)COC(=O)CCC(=O)c2ccc(F)cc2)cc1)C(C)C 23.7%, CC(C)c1ccc(NC(=O)Cn2ncn3c(cc4ccccc43)c2=O)cc1 5.59%, CCc1ccc(NC(=O)Cn2ncn3c(cc4ccccc43)c2=O)cc1 8.68%, O=C(NCCCN1CCOCC1)c1cccc(NC(=O)c2ccccc2)c1 8.5%, Cc1cc(C)n(Cc2ccc(NC(=O)c3c([N+](=O)[O-])c(C)nn3C)cc2)n1 21.7%, Cn1ccnc1/C(=N\NC(=O)c1ccccc1)c1cccc([N+](=O)[O-])c1 17.9%, Cc1nc2nc(C)c(CCC(=O)O)c(C)n2n1 8.37%, CCCCC(CC)C(=O)Nc1ccc(C)c(O)c1 (stereo not given) 1.23%, CCOc1ccc(S(=O)(=O)n2cnc3ccccc32)cc1 12.2%, CCCc1cc2c(=O)n(NC(=O)c3nn(C)cc3[N+](=O)[O-])c(C)nc2s1 15.2%, CCCCOP(=O)(c1ccc(N(C)C)cc1)C(O)c1cccnc1 (stereo not given) 7.96%, Cc1ccc(C(=O)NCc2ccncc2)cc1S(=O)(=O)Nc1cccc(C)c1C 2.57%, COc1ccc(NC(=O)COC(=O)Cn2nnc3ccccc32)cc1 12.6%, O=C(COC(=O)Cn1nnc2ccccc21)Nc1ccccc1Br 7.03%, O=C(NC1CCCC1)C1CCCN(S(=O)(=O)c2cnc[nH]2)C1 (stereo not given) 5.21%, CCOC(=O)c1ccc(NC2c3ccccc3C(=O)N2c2ccccn2)cc1 (stereo not given) 0.465%, O=C(CC1SC(=O)N(c2ccccc2)C1=O)Nc1ccccc1 (stereo not given) 38.4%, Cc1ccccc1NC(=O)CC1SC(=O)N(c2ccccc2)C1=O (stereo not given) 14%, CO/N=C/C(=N\Nc1cc(OC)cc(OC)c1)C(=O)c1ccccc1 9.31%, CCc1ccc(CNc2ccc3c(c2)ncn3CC)cc1 24.4%, CN(C)c1ccc(CNc2ccc3c(c2)ncn3C(C)(C)C)cc1 37.9%, CCn1cnc2cc(NCc3ccc(C)cc3)ccc21 35.2%, Cc1ccc(CNc2ccc3c(c2)ncn3C(C)(C)C)cc1 21.9%, CCN(CC)c1ccc(CNc2ccc3c(c2)ncn3CC)cc1 32.3%, CCc1ccc(CNc2ccc3c(c2)ncn3C)cc1 22.1%, Cc1nc2cc(-c3sccc3-n3cccc3)nn2c(C)c1C 5.6%, Cc1ccc(NS(=O)(=O)c2ccc(CCC(=O)NCc3cccnc3)cc2)cc1 7.61%, COC(=O)c1ccc(COc2cccc3c2CCN(Cc2ccccc2)C3=O)o1 4.93%, Brc1ccc2[nH]c3c(NCc4ccccn4)ncnc3c2c1 4.68%, O=C(Nc1ccccc1)N(Cc1ccccc1)C1=NCCS1 5.16%, O=C(O)COc1ccccc1/C=N/NC(=O)CN1CCN(Cc2ccccc2Cl)CC1 2.27%, CCOC(=O)c1c(NC(=O)/C=C\C(=O)O)sc(C)c1-c1ccccc1 12.2%, CCOC(=O)c1c(NC(=O)/C=C/C(=O)O)sc(C)c1-c1ccc(Cl)cc1 47.5%, COCCNc1c(-c2ccc(O)cc2)nc2ccc(Cl)cn12 25.7%, O=C(Nc1c(-c2ccccc2)nc2ccccn12)c1ccco1 19.3%, CCOC(=O)CNc1c(-c2ccc(Cl)cc2)nc2cnccn12 14.1%, Cc1ccc2[nH]c(=O)c(-c3nc4ccccn4c3NCc3ccco3)cc2c1 26%, CC(C)c1ccc(Nc2nc(Cl)nc(NCc3ccco3)n2)cc1 23.9%, CCOC(=O)CNc1c(-c2ccc(OC)cc2)nc2ccc(Cl)cn12 19.4%, OCCNc1nc(Cl)nc(NCc2ccco2)n1 3.58%, CCOC(=O)CNc1c(-c2ccccc2)nc2ccc(Cl)cn12 13.6%, Cc1ccc(CCNC(=O)C2CCCN(S(=O)(=O)c3cccc4nsnc34)C2)cc1 (stereo not given) 4.61%, CN(C)/C=C/C(=O)c1ccc(Cl)c([N+](=O)[O-])c1 11.3%, Cc1ccc(-n2nnnc2SCC(=O)Nc2ccc(N3CCN(C)CC3)cc2)c(C)c1 17.6%, COc1ccc2[nH]cc(C(=O)CN3CCCCC3)c2c1 20.3%, O=C(NCCC1=CCCCC1)Nc1ccc2nsnc2c1 -1.37%, Cn1c(N)c(C(=O)COC(=O)c2ccc(S(=O)(=O)N3CCCCC3)cc2)c(=O)n(C)c1=O 2.82%, CCc1noc(C)c1C(=O)Nc1nnc(C2CCCCC2)s1 16%, COC(=O)c1c([N+](=O)[O-])c(OC)c(OC)c(OC)c1[N+](=O)[O-] 2.68%, COC(=O)[C@H](CCSC)NS(=O)(=O)c1ccccc1Br 24.3%, Cc1cccc(NC(=O)c2ccc(NC(=O)CC3SC(N4CCCC4)=NC3=O)cc2)n1 (stereo not given) 12.5%, CC1CCCN(S(=O)(=O)c2ccc(CN3C(=O)c4cccnc4C3=O)cc2)C1 (stereo not given) 9.07%, O=C1NN(c2ccc(F)cc2)C(=O)/C1=C\C=C\c1ccco1 19.7%, CCc1ccc(N2NC(=O)/C(=C/C=C/c3ccco3)C2=O)cc1 22.1%, CC(C)CN1C(=O)/C(=C/c2ccco2)NC1=S 19.9%, CCCCn1c(N)c(N(CC)C(=O)/C=C/c2ccco2)c(=O)[nH]c1=O 5.15%, CCN1C(=O)/C(=C\c2ccco2)C(C(=O)OC)=C1C 8.18%, Cc1cccc(N=C2NC(=O)/C(=C/C=C/c3ccco3)S2)c1C 5.68%
